Experimental data published in paper PMC4336329 (PLoS ONE, 2015).
The whole screen tested about 310,000 compounds, of which about 14,000 (4.5%) showed an effect of 50% or more. The effect is printed as a negative number. For the sample, strong results were picked, then their nearest neighbours and some compounds at random.

molecular target: human ether-à-go-go-related gene (hERG) potassium channel (human, UniProt Q12809); assay: primary screen, population patch clamp on CHO cells stably expressing hERG; higher = less effect of the substance
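Further: peak tail current of the secondary pulse compared with the same well before compound.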

human ether-à-go-go-related gene (hERG) potassium channel, sequence (Q12809 whole entry, looked up): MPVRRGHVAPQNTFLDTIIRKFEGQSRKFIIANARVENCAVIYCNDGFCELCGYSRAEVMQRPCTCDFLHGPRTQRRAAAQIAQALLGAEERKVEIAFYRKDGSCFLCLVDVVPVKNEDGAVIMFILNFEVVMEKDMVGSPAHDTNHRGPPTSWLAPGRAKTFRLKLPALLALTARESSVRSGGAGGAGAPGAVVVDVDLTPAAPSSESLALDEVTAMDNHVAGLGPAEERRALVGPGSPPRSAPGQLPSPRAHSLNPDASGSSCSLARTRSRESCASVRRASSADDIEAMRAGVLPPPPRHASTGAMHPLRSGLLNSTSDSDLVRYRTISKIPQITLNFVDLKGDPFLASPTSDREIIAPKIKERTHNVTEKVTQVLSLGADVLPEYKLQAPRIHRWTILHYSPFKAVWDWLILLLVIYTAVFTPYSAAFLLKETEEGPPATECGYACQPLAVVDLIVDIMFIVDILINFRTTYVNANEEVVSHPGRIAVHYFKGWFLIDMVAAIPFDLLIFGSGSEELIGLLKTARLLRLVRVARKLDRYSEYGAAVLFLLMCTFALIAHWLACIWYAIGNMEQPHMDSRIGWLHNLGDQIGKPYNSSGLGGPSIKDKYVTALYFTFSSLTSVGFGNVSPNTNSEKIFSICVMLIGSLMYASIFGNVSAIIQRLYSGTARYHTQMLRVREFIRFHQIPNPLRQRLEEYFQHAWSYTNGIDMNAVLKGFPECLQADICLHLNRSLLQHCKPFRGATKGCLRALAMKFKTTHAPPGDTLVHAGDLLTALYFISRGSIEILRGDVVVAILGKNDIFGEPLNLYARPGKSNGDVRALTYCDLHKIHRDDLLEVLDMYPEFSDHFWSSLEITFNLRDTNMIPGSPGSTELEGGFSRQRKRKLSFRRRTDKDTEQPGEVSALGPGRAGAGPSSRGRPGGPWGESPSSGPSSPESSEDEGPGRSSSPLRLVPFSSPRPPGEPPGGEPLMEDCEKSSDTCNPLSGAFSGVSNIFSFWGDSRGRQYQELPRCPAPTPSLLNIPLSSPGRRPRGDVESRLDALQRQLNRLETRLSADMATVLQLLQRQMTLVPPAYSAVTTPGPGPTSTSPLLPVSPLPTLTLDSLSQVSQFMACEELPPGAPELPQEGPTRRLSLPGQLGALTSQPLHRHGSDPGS

| Structure (SMILES) | hERG current change (%, negative = inhibition) at 10uM |
| --- | --- |
| Cc1ccc(S(=O)(=O)N2CCN(C(=O)CCC(=O)NCc3cccc(C(F)(F)F)c3)CC2)cc1 | -54.2% |
| CCN1CCN(CC(=O)Nc2nc3ccccc3s2)CC1.O=CO | -22.7% |
| CC(C)c1ccc(NC(=S)NN(c2ccccc2)c2ccccc2)cc1 | 12.7% |
| CCOc1ccc(C(=O)C(C)OC(=O)Cn2c(C)csc2=O)cc1 (stereo not shown) | -60.1% |
| CC(C)=CCN1CCN(Cc2nc(-c3ccccc3)cs2)CC1CCO (stereo not shown) | -60.4% |
| CN(CCCOc1ccccc1F)Cc1ccccc1.O=C(O)C(=O)O | -57.3% |
| Cc1ccc(C)c(S(=O)(=O)NCc2ccc(C(=O)N3CCN(c4ccccc4)CC3)cc2)c1 | -3.21% |
| CCOC(=O)C1CCCN(C(=O)c2cn(CC)c3ccc(S(=O)(=O)N(C)C)cc3c2=O)C1 (stereo not shown) | 11.9% |
| Cn1c(CN2CCCC2)nc2cc(NC(=O)c3ccco3)ccc21 | 7.42% |
| Cc1noc(/C=C/N(C)C)c1S(=O)(=O)N1CCc2ccccc21 | -18.6% |
| CN(C(=O)COC(=O)C12CC3CC(CC(C3)C1)C2)c1c(N)n(Cc2ccccc2)c(=O)[nH]c1=O | 7.54% |
| O=C(NC1CCCC1)C(c1ccncc1)N(C(=O)c1csnn1)c1cccc(F)c1 (stereo not shown) | 17.2% |
| COc1ccccc1NC(=O)C(C)NS(=O)(=O)c1ccc(Cl)cc1 (stereo not shown) | -0.716% |
| NC(=O)c1ccc2c(c1)OCCO2 | 6.04% |
| Cc1ccc(S(=O)(=O)N2CCCCCC2)cc1C(=O)NCc1ccccn1 | -14.8% |
| Cn1c(C(=O)NCc2cccnc2)cc2sccc21 | -10.2% |
| O=C(NCCC(=O)N(CCc1ccccc1)Cc1ccccc1)c1ccccc1Cl | -72.9% |
| CN(CC(O)COC(c1ccccc1)c1ccccc1)C1CCCCC1 (stereo not shown) | -68.4% |
| C=CCc1ccc(OCCOCCOc2cccc3cccnc23)c(OC)c1 | -29.3% |
| Nc1ccc2c(c1)-c1ccccc1S(=O)(=O)N2 | 11.1% |
| O=C(/C=C/c1ccccc1Cl)N(Cc1ccc(Cl)cc1)C1CCS(=O)(=O)C1 (stereo not shown) | 1.48% |
| COc1ccc(CCNC(=O)CSc2nc(=O)n3cccc(C)c3n2)cc1OC | 15.8% |

| Structure (SMILES) | hERG current change (%, negative = inhibition) at 10uM |
| --- | --- |
| Cc1[nH]c2ccccc2c1C(C[N+](=O)[O-])c1cccc(O)c1 (stereo not shown) | 8.53% |
| COCCCNC(=O)Cn1ncc2ccsc2c1=O | 13.6% |
| O=C(NCc1ccco1)c1cc2ccccc2o1 | 11.8% |
| CCOc1ccc(C(O)(CCC(C)C)C(CN2CCOCC2)c2ccccc2)cc1.Cl (stereo not shown) | 13.3% |
| Cn1c(=O)c2c(nc(CN3CCc4ccccc4C3)n2Cc2ccccc2)n(C)c1=O | -17.5% |
| CN(C)CCn1c(=O)n(Cc2ccco2)c(=O)c2c3c(sc21)CCCCC3 | -50.4% |
| CCCN1C2CCCC1CC(NC(=O)c1ccc(OC)cc1)C2 (stereo not shown) | -30.1% |
| CCC(C)NCCCOc1ccc(Cl)cc1C(C)(C)C.O=C(O)C(=O)O (stereo not shown) | -8.48% |
| CCC1CCCCN1C(=O)C(=O)c1cn(CC(=O)N(CC)CC)c2ccccc12 (stereo not shown) | 21% |
| O=C(NN=C1CCN(Cc2ccccc2)CC1)c1ccccc1 | 7.78% |
| Fc1cccc(CN2CCC(Cc3ccccc3)CC2)c1 | 5.12% |
| CC(CNS(=O)(=O)c1ccc2c(c1)CC(=O)N2C)c1ccccc1 (stereo not shown) | -12.3% |
| Cc1ccc(NC(=O)c2ccc(-n3cncn3)c([N+](=O)[O-])c2)cc1 | -17.9% |
| CC(C)CCn1nnnc1C(c1ccc(F)cc1)N1CCC(C(N)=O)CC1 (stereo not shown) | -21.4% |
| Cc1ccc(CCNS(=O)(=O)c2cc3c(cc2C)n(C)c(=O)c(=O)n3C)cc1 | -30.8% |
| Cc1ccc(C)c(N2CCN(C(=O)Cn3c(=O)[nH]c4ccsc4c3=O)CC2)c1 | -4.12% |
| COc1ccc(C)cc1Nc1n[n+](-c2ccccc2)c(-c2cccc(Cl)c2Cl)s1.[Cl-] | 10% |
| Cc1cccc(NC(=O)CSCC(=O)N2CCN(Cc3ccc4c(c3)OCO4)CC2)c1 | -23.3% |
| CN(C)CCCN(C(=O)COc1ccc(Cl)cc1)c1nc2c(F)cccc2s1.Cl | -67.1% |
| CC(NC(=O)CSc1nc2c(cc1C#N)CN(C)CC2)c1ccccc1 (stereo not shown) | -20.3% |
| Cc1cc(C(F)F)n2nc(C(=O)Nc3sc4c(c3C(N)=O)CCC4)nc2n1 | -60.9% |
| COc1ccccc1N1CCN(Cc2ccc(Cl)cc2Cl)CC1 | -12.7% |

| Structure (SMILES) | hERG current change (%, negative = inhibition) at 10uM |
| --- | --- |
| CCOC(=O)c1c(C)n(C)c2cc(Br)c(OC)cc12 | 15.6% |
| Cc1ccccc1-c1nc(CS(=O)CC(=O)NCCN2CCN(Cc3ccccc3)CC2)c(C)o1 (stereo not shown) | -58.7% |
| Cc1c(CNC(=O)C2CC2)c(-n2cccc2)n(Cc2ccccc2)c1C | 27.1% |
| CC(Oc1ccc(Br)cc1)C(=O)Nc1nc(-c2ccccn2)cs1 (stereo not shown) | -5.7% |
| Cc1cc(CN2CCN(CC(=O)Nc3cc(C(F)(F)F)ccc3-n3cncn3)CC2)no1 | -69.8% |
| Cl.O=C(O)CCCCCNc1nc(-c2ccccc2)nc2ccccc12 | 3.35% |
| Cc1nn(C)cc1[C@@H]1C[C@H]2CN(Cc3cccc(Cl)c3)C(=O)[C@]23CCCN13 | -36.8% |
| CCCc1[nH]n(-c2ccc([N+](=O)[O-])cc2)c(=O)c1C(C)=NCc1ccncc1 | -52.4% |
| Cc1ccc(S(=O)(=O)N2CCCC2)cc1C(=O)NCc1ccccc1CN1CCCC1 | -52.3% |
| O=C(Oc1ccc(F)cc1)c1cccnc1 | 17.1% |
| Cc1noc(C(=O)N2CCN(c3ccccc3)CC2)c1Cl | 6.13% |
| Cn1c(CNC(=O)c2ccco2)nnc1SCC(=O)c1ccccc1 | 10.6% |
| COc1ccccc1Nc1nc(N)nc(CN2CC(C)CC(C)C2)n1 (stereo not shown) | -73.8% |
| CC(/C=N/Nc1nc2ccccc2[nH]1)=C\c1ccccc1 | -41.8% |
| O=C(NC(=S)N1CCN(c2ccc(Cl)cc2[N+](=O)[O-])CC1)c1cccs1 | -30% |
| Cc1ccc(C(=O)CCC(=O)Nc2ccccc2C)cc1C | 15% |
| CCC(=O)NC(=S)Nc1ccc(-c2nc3ccccc3s2)cc1 | -2.92% |
| CC(Oc1ccc2c(-c3ccccc3)cc(=O)oc2c1)C(=O)NCc1ccccn1 (stereo not shown) | -50.9% |
| CC(=O)Nc1cccc(NC(=O)CSc2nc(=O)n(CCN3CCOCC3)c3c2CCCC3)c1 | 0.233% |
| Cc1c(C(=O)NC(C)CCc2ccccc2)cccc1[N+](=O)[O-] (stereo not shown) | -18.2% |
| Cn1nccc1C(=O)N1CCOCC1 | 5.59% |
| Cc1ccc(OCc2cc(C(=O)NC(C)Cc3cccnc3)no2)cc1C (stereo not shown) | -91% |

| Structure (SMILES) | hERG current change (%, negative = inhibition) at 10uM |
| --- | --- |
| O=S(=O)(c1ccc(Cl)cc1)N1CCN(c2ccccn2)CC1 | -4.62% |
| CCCC(=O)N1CCN(c2nnc(-c3ccc(C)cc3)c3ccccc23)CC1 | -81.1% |
| Cc1cc(=O)oc2cc(OCC(=O)N/N=C/c3ccccc3O)ccc12 | 23.9% |
| CCC(C(=O)Nc1nccs1)c1ccccc1 (stereo not shown) | 9.98% |
| CCN1CCN(c2ccc(S(=O)(=O)N3CCCCC3)cc2NC(=O)Cc2ccccc2)CC1 | -33.5% |
| C[C@]12C(=O)N(c3ccc(F)cc3)C(=O)N1[C@@H]1c3ccccc3OC[C@@H]1[C@H]2c1ccccc1 | 7.01% |
| Cc1ccc(-n2nc3c(=O)n(CC(=O)NC(C)CCc4ccccc4)nc(C)c3c2C)cc1 (stereo not shown) | 6.77% |
| O=C(NCC(c1cccnc1)N1CCN(c2ccccc2)CC1)Oc1ccccc1 (stereo not shown) | -19.2% |
| CCN1CCN(c2ccc(S(=O)(=O)N3CCCCC3)cc2NC(=O)Cc2ccc(Cl)c(Cl)c2)CC1 | -48.5% |
| CCOc1cc(CNCCO)ccc1OCC(=O)NC(C)(C)C.Cl | 15.7% |
| Cc1cccc(C(=O)NCC(c2ccc(F)cc2)N2CCOCC2)c1 (stereo not shown) | -2.49% |
| CCOc1ccc(CN2CCSCC2)cc1 | 2.36% |
| Cc1nn(C)c(C)c1S(=O)(=O)N(CC(=O)NCc1ccco1)c1ccc(C(C)C)cc1 | 16.6% |
| Cc1ccc(NC(=O)/C(=C\c2cccnc2)NC(=O)c2ccccc2)cc1 | -46% |
| CC(C)c1nc(N2CCOCC2)c(C#N)c2c1COC(C)(C)C2 | 9.56% |
| COc1cc2nc(SCC(=O)c3ccc(Br)cc3)n3nc(C)nc3c2cc1OC | -17.7% |
| O=C(CNC(=O)c1cccc(Br)c1)NCCc1nc2ccccc2[nH]1 | 5.59% |
| COc1ccc(C)cc1S(=O)(=O)N(C)CC(=O)N1CCN(C)CC1 | 2.65% |
| COc1ccc(Cl)cc1NS(=O)(=O)c1cn(C)nc1C | 7.1% |
